Screens from PubChem BioAssay.
MITF primary = MITF inhibitors, primary screen, biochemical, AlphaScreen, human. AlphaScreen MITF homodimerization, bead proximity signal. inhibition, % at 2.6 µM. 650,000 tested, 0.91% active. AID 1259374, 2018; in the data active = inhibition above about 50%;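 note: 0% = vehicle wells with protein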
TEAD-YAP block = TEAD-YAP interaction inhibition, primary screen, TEAD-YAP interaction inhibitor project, luminescence, HEK-TIYL cells | TEAD-Gal4/YAP UAS-luciferase luminescence | inhibition, % at 9.12 µM | 640,000 tested, 1.4% active; in the data active = inhibition above about 32%;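 note: 0% = median of test compound wells and 100% = reference inhibitor wells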
FBW7 activator = FBW7 E3 ligase activators, primary screen, biochemical, AlphaScreen, human; F-box/WD repeat-containing protein 7 (Homo sapiens), Q969H0; AlphaScreen FBW7–phospho-cyclin E peptide binding, activator screen; normalized activity (activation), % at 26.1 µM; 650,000 tested, 0.13% active; in the data active = normalized activity above about 1.9%;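 note: purified mutant Fbw7 with reduced substrate affinity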
Target sequence (Q969H0 whole entry, looked up): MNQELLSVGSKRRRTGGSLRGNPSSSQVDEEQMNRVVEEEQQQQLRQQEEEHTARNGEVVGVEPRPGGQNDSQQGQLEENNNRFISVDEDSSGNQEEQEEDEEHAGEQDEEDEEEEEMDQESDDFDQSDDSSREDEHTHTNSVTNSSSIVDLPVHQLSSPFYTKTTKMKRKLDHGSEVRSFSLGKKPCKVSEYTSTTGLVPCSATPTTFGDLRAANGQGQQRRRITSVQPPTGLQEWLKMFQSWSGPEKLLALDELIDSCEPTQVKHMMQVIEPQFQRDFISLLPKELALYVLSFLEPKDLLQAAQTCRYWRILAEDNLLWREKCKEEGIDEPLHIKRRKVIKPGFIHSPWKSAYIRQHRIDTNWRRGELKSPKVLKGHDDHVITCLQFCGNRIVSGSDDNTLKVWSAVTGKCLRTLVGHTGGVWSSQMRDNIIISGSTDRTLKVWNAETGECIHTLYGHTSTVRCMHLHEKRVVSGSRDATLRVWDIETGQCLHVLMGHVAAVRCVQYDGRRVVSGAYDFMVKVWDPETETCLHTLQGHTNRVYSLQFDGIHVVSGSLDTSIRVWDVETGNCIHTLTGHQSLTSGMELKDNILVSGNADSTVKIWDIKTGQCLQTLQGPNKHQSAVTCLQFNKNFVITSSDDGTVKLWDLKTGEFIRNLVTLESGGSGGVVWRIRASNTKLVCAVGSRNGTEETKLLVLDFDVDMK
GPR151 ag = activators of human GPR151, primary screen, cell-based, PathHunter beta-arrestin, luminescence; 650,000 tested, 1% active; PathHunter beta-arrestin GPR151 cells; activation, % at 11.2 µM; in the data active = activation above about 4.9%;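 note: 0% = median of compound wells and 100% = cells with positive control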
MITF inh conf = MITF inhibitors, retest of hits, confirmation, biochemical, AlphaScreen, triplicate; AlphaScreen MITF homodimerization, biotin/His-MITF beads; 4,700 tested, 16% active; inhibition, % at 2.6 µM; AID 1259372, 2018; shares compounds with MITF primary;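 active = inhibition above a cutoff derived from the DMSO control wells, cut at about 28% in these data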;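 note: 0% = MITF dimer wells with DMSO only; inhibitors lower the bead chemiluminescence by keeping MITF from dimerizing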
AlphaScreen intf2 = AlphaScreen optical interference compounds, counter-screen for MITF inhibitor project, biochemical, triplicate; shares compounds with MITF primary; LysRS AlphaScreen counterscreen, signal interference; inhibition, % at 2.6 µM; 4,700 tested, 7.6% active; AID 1259376, 2018;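 active = inhibition above a cutoff derived from the DMSO control wells, cut at about 30% in these data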
* hit, by the source's call; . = no result shown. Rows were chosen to be rich in hits. Some 3.5% of all compounds tested hit in one or more screens of this group.

SMILES | MITF primary | TEAD-YAP block | FBW7 activator | GPR151 ag | MITF inh conf | AlphaScreen intf2
COCCn1nnnc1CN1CCSCC1 | 56* | 14 | 1 | 2 | 7 | 11
CCOc1cc(CN2CCN(Cc3ccccc3Cl)CC2)ccc1OC | 67* | -7 | 0 | 0 | 8 | 12
COCc1ccc(O)c2ncccc12 | 91* | 91* | 0 | 0 | 109* | 101*
Cc1cc(OCCN2CCOCC2)ccc1[N+](=O)[O-] | 60* | -22 | 1 | -3 | 8 | 14
COC(=O)Nc1ccc(SCC(=O)c2ccccc2)cc1 | 3 | -2 | 0 | 2 | . | .
Cc1ccc(C(=O)Nc2ccc3c(c2)OCCO3)cc1 | -19 | 0 | 0 | 1 | . | .
Cc1ccc(NC(=O)CN2CCC(C(=O)NCc3ccccn3)CC2)cc1 | 4 | -2 | 0 | 0 | . | .
COCCCNS(=O)(=O)c1ccc(OC)c(I)c1 | 4 | -2 | 0 | -1 | . | .
COc1ccc(CN2CCN(Cc3ccc(Cl)cc3)CC2)c(OC)c1 | 61* | -19 | 0 | 0 | 1 | 9
C/C=C/c1ccc(OCCOCCN(C)C)c(OC)c1 | 70* | 1 | 0 | -1 | -2 | 10
O=[N+]([O-])c1ccc(CN2CCN(c3ccccc3F)CC2)s1 | 53* | -7 | 0 | 1 | 6 | 10
CCc1cccc(OCCn2ccnc2)c1 | 54* | -3 | 0 | 0 | 4 | 6
CCSc1nnc(NC(=O)c2cc(S(=O)(=O)N3CCCCC3)ccc2Cl)s1 | 57* | -7 | 0 | -1 | 12 | 16
Cc1cc(NC(=O)Cn2cc([N+](=O)[O-])cn2)n(-c2ccccc2)n1 | -3 | -13 | 0 | 3 | . | .
Cc1cc(C)c(C2C(C#N)=C(N)Oc3n[nH]c(C)c32)cc1COc1ccc(F)cc1 (stereo not given) | 6 | 0 | 0 | 0 | . | .
CC(C)c1ccc(N2C(=O)NC(=O)/C(=C/c3ccc(O)cc3)C2=O)cc1 | 12 | 8 | 0 | -2 | . | .
Fc1ccc(CN2CCN(CC3CC=CCC3)CC2)cc1 (stereo not given) | 65* | 7 | 0 | 1 | -2 | 4
O=[N+]([O-])c1ccccc1S(=O)(=O)N1CCN(Cc2cccnc2)CC1 | 74* | -13 | 0 | -1 | 15 | 19
c1ccc(CN2CCCC2c2nc(-c3ccncc3)n[nH]2)nc1 (stereo not given) | 101* | -6 | -1 | 0 | 92* | 100*
Cc1cc(Cl)ccc1NC(=O)C(=O)N/N=C/c1ccc([N+](=O)[O-])cc1 | -1 | -3 | 0 | -1 | . | .
Cc1cccc(-n2c(C)cc(C=C3C(=O)NC(=S)NC3=O)c2C)c1 | -11 | 12 | 0 | 0 | . | .
S=c1[nH]nc(CN2CCSCC2)n1-c1cccc(Cl)c1 | 62* | -7 | -1 | 0 | 17 | 16
CC(=O)C1=C(O)C(=O)N(CCN2CCNCC2)C1c1ccc(F)cc1 (stereo not given) | 101* | 1 | 0 | -1 | 23 | 13
CCOc1ccccc1NC(=O)CCc1ccc(OC)cc1 | -2 | 10 | 0 | 0 | . | .
Cc1cc(C(C)(C)C)ccc1OCCn1ccnc1 | 70* | 1 | 0 | -2 | 4 | 15
SMILES | MITF primary | TEAD-YAP block | FBW7 activator | GPR151 ag | MITF inh conf | AlphaScreen intf2
CC1(C)CC(=O)C=C(Nc2sc3c(c2C(N)=O)CCCC3)C1 | 81* | 10 | 0 | 1 | 2 | 33*
COc1cc(CN2CCN(Cc3ccccn3)CC2)cc(OC)c1OC | 79* | -5 | 0 | -1 | 1 | 15
O=C(CN1CCCCC1)Nc1ccccc1N1CCOCC1 | 60* | -8 | 0 | 1 | 4 | 17
c1cncc(-c2n[nH]c(C3CCN(Cc4ccncc4)CC3)n2)c1 | 54* | -3 | 0 | -1 | 5 | 11
c1ccc(Cc2nc(-c3ccccn3)n[nH]2)cc1 | 18 | -12 | -1 | 0 | . | .
O=C(O)CNS(=O)(=O)Cc1ccccc1 | -7 | -2 | 0 | -1 | . | .
O=c1oc(-c2ccco2)nc2sc3c(c12)CCCC3 | 2 | 2 | 0 | -2 | . | .
CNC(=O)c1ccccc1Nc1cc(NC(=O)Cc2cccs2)ncc1C(F)(F)F | 8 | 74* | 0 | -1 | . | .
O=C1CSc2ccc(S(=O)(=O)N3CCCC3)cc2N1 | 116* | 2 | 0 | 0 | 10 | 9
c1ccc2c(Nc3nc4ncnc(NCc5nc6ccccc6[nH]5)c4[nH]3)nccc2c1 | 17 | -6 | 0 | -2 | . | .
O=C(CNCc1ccccc1Cl)Nc1ccccc1N1CCOCC1 | 62* | -2 | 0 | 0 | 14 | 9
CCOc1ccc(C(=O)Nc2ccccc2-c2nc3ccccc3[nH]2)cc1 | 0 | 0 | 0 | 1 | . | .
COc1ccccc1NC(=O)CN1CCN(Cc2nc3ccccc3n2C)CC1 | 67* | -8 | -1 | -1 | 9 | 14
Cc1ccc(C2/C(=C(/O)c3ccc(S(=O)(=O)N(C)C)cc3)C(=O)C(=O)N2CCCN2CCOCC2)o1 (stereo not given) | 3 | 2 | 0 | -1 | . | .
Cc1nn(CC(=O)N2CCCC(C)C2)c(=O)c2cc3sccc3n12 (stereo not given) | 1 | -7 | 0 | 2 | . | .
COC(C)(C)CCCC(C)/C=N/Nc1ccc([N+](=O)[O-])cc1[N+](=O)[O-] (stereo not given) | -6 | 8 | 0 | 0 | . | .
CC(C)NC(=O)c1cc(-c2ccc(Br)cc2)on1 | 13 | -57 | 1 | -1 | . | .
Cc1c(NC(=O)c2cc(-c3cccc(Br)c3)nc3ccccc23)c(=O)n(-c2ccccc2)n1C | 1 | 10 | 1 | 0 | . | .
O=C(CNCCN1CCCCC1)Nc1ccccc1N1CCCCC1 | 85* | 6 | 0 | 1 | 6 | 13
CCOC(=O)c1c(NC(=O)COc2c(C)cc(Cl)cc2Cl)sc2c1CCCC2 | -5 | 0 | 0 | 0 | . | .
O=C(O)CCCC[C@H]1SC[C@H]2NC(=O)N[C@H]21 | 117* | -12 | -1 | 1 | 123* | 101*
C(=N\n1cnnc1)/c1ccc2c(c1)OCO2 | -1 | -1 | 0 | -1 | . | .
CCc1ccc(NC(=O)c2ccc(F)c(S(=O)(=O)NCc3ccc(C)cc3)c2)cc1 | -6 | -4 | 0 | 2 | . | .
O=C(Cc1c(F)cccc1Cl)N1CCC(c2cccnc2)CC1 | 4 | 5 | 0 | 1 | . | .
CC1CN(Cc2ccc(CO)o2)Cc2ccccc2O1 (stereo not given) | 9 | 6 | 0 | 0 | . | .
